# Experimental data as given in PubChem BioAssay (EPA / NIEHS).
# Records with an inconclusive call do not appear. Calls of active or inactive are those of the source. Rule for the calls, unless noted: active = hit-call score of the fitted dose curve at least 0.9, where 1 is the maximum; inactive = score below 0.9.
# Assays:
# TTR (gene 7276) = assay: CCTE_GLTED_hTTR_0.125uM: CCTE's human Transthyretin (hTTR) Inhibition Assay, with 0.125uM TTR, Great Lakes Toxicology and Ecology Division (GLTED) Lab (AID 2284431);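 note: hits lower the fluorescence signal relative to DMSO baseline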
# Summary of the method: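 TTR 0.125uM + test chemical, 2 h; ANSA probe displacement; ex 380/em 475 fluorescence; signal loss vs DMSO control.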
# [1] = test system: Brachyury (BRA) Protein Expression, TBXT (gene 6862); assay: CCTE_Deisenroth_DEVTOX-GLR_Endo_BRA: CCTE's DevTox GLR-Endo Assay Evaluation of Brachyury (BRA) Protein Expression, Deisenroth Lab (AID 2284417)
# Summary of the method: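 RUES2-GLR pluripotent cells differentiated 48 h with two chemical exposures 24 h apart, 10-point range 1 nM - 200 uM. Percentage of BRA+ cells per total count by high-content imaging, minus 0.2% DMSO control.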
# [2] = CCTE_Deisenroth_DEVTOX-GLR_Endo_CellCount: Viability Assessment in CCTE's DevTox GLR-Endo Assay, Deisenroth Lab (AID 2284420)
# Method: CCTE_Deisenroth_DEVTOX-GLR_Endo assay is a cell-based, multiplex-readout assay that uses RUES2-GLR, a human pluripotent cell line, with measurements taken at 48 hours after chemical dosing in a 384-well microplateCCTE_Deisenroth_DEVTOX-GLR_Endo_CellCount is 1 of 4 assay components calculated from the CCTE_Deisenroth_DEVTOX-GLR_Endo assay and it measures cell count. Using fluorescent nuclear staining, loss-of-signal activity can be used to understand changes in cell viability with fluorescent microscopy. It is designed to make measurements of nuclei counts as a surrogate for cell number, as detected with optical fluorescence microscopy by Perkin Elmer Harmony nuclei detection algorithm. To generalize the intended target to other relatable targets, this assay component is annotated to the cell cycle intended target family, where the subfamily is cytotoxicity.Data from the assay component CCTE_Deisenroth_DEVTOX-GLR_Endo_CellCount was analyzed as 1 assay endpoint. The endpoint the percent change in cell count relative to the 0.2% DMSO control in the CCTE_Deisenroth_DEVTOX-GLR_Endo assay. Furthermore, this assay endpoint can be referred to as a primary readout, because this assay has produced multiple assay endpoints where this one serves as a measure of cytotoxicity.
# All assay protocols are aligned to the DevTox GLR-Endo assay workflow. Cells are seeded into 384-well microplates for 24 hours prior to initiating differentiation in defined media for a total duration of 48 hours. A total of two chemical exposures are administered in 24-hour intervals during the 48-hour differentiation period. At the assay termination point, cells are fixed and stained with a fluorescent dye demarcating the nucleus. High-content imaging is used to acquire brightfield and fluorescent channel images across 5 fields per well. Cell identification and mean biomarker fluorescence intensities are calculated with image analysis software to determine the total cell counts for viability assessment and the biomarker expression frequency for each lineage-dependent assay. A typical experimental design tests a 10-point concentration series (1 nM - 200 uM) for 28 compounds in single technical replicate. Assay plate controls include non-differentiated pluripotent cells (baseline control), lineage-specific differentiated cells (differentiation control), and DMSO solvent exposed differentiated cells (solvent control). Experiments typically comprise a minimum of four experimental replicates (n=4).
# [3] = test system: SRY-box transcription factor 17 (SOX17) Protein Expression, Deisenroth Lab, SOX17 (gene 64321); assay: CCTE_Deisenroth_DEVTOX-GLR_Pluri_SOX17: CCTE's DevTox GLR-Pluri Assay Evaluation of SRY-box transcription factor 17 (SOX17) Protein Expression, Deisenroth Lab (AID 2284427; active = hit-call score of the fitted dose curve at least 0.9, where 1 is the maximum)
# Summary of the method: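 Readout: percent SOX17+ cells (SOX17+ count/cell count) by high-content imaging of an inducible fluorescent reporter, corrected for 0.2% DMSO solvent control. RUES2-GLR cells, 48 h differentiation, dosed twice at 24 h intervals, 1 nM - 200 uM.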
# [4] = test system: SRY-box transcription factor 2 (SOX2) Protein Expression, Deisenroth Lab, SOX2 (gene 6657); assay: CCTE_Deisenroth_DEVTOX-GLR_Pluri_SOX2: CCTE's DevTox GLR-Pluri Assay Evaluation of SRY-box transcription factor 2 (SOX2) Protein Expression, Deisenroth Lab (AID 2284428)
# Summary of the method: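 RUES2-GLR (human pluripotent), 48 h post-dosing, 2 exposures q24h, 1 nM–200 uM 10-pt. Fixed, nuclear dye, high-content imaging 5 fields/well. Endpoint: % SOX2+ cells (SOX2+/total count) vs 0.2% DMSO; n≥4.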
# [5] = test system: Brachyury (BRA) Protein Expression, Deisenroth Lab, TBXT (gene 6862); assay: CCTE_Deisenroth_DEVTOX-GLR_Pluri_BRA: CCTE's DevTox GLR-Pluri Assay Evaluation of Brachyury (BRA) Protein Expression, Deisenroth Lab (AID 2284429; active = hit-call score of the fitted dose curve at least 0.9, where 1 is the maximum)
# Summary of the method: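 Human pluripotent RUES2-GLR cells, seeded 24 h, were differentiated 48 h in defined media with two chemical doses at 24-h intervals (10-point, 1 nM - 200 uM). Readout: percent BRA+ cells by fluorescent reporter imaging, minus 0.2% DMSO control.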
# [6] = CCTE_Deisenroth_DEVTOX-GLR_Pluri_CellCount: Viability Assessment in CCTE's DevTox GLR-Pluri Assay Evaluation of Total Cell Counts, Deisenroth Lab (AID 2284430)
# Summary of the method: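 RUES2-GLR human pluripotent cells, seeded 24 h, then differentiated 48 h with two chemical exposures 24 h apart; 10-point series 1 nM - 200 uM. Fixed, nuclear-stained, imaged (5 fields/well); nuclei count as % change vs 0.2% DMSO.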
structure (smiles),measurement,setting,value
CCCCCCCCCC=CCC1CC(=O)OC1=O (stereo not drawn),AC50,TTR (gene 7276),7.87 µM (active)
COc1cc([N+](=O)[O-])ccc1N,AC50,TTR (gene 7276),14.9 µM (active)
CCCCc1ccc2ccccc2c1S(=O)(=O)O,AC50,TTR (gene 7276),0.712 µM (active)
CCCCc1oc2ccccc2c1C(=O)c1cc(I)c(OCCN(CC)CC)c(I)c1,AC50,[1],14.2 µM (active)
same,AC50,[2],18.2 µM (active)
same,AC50,[3],21.4 µM (active)
same,AC50,[4],10.4 µM (active)
same,AC50,[5],6.42 µM (active)
same,AC50,[6],10.6 µM (active)
CCC(C)c1ccccc1O (stereo not drawn),AC50,TTR (gene 7276),22.4 µM (active)
CCCCCCc1ccc(N)cc1,AC50,TTR (gene 7276),9.58 µM (active)
O=C1NS(=O)(=O)c2ccccc21,outcome,[1],inactive
same,outcome,[2],inactive
same,outcome,[3],inactive
same,outcome,[4],inactive
same,outcome,[5],inactive
same,outcome,[6],inactive
CCCCCCCCCCCC(=O)O,AC50,TTR (gene 7276),3.05 µM (active)
Cc1[nH]nc2c1N=C(c1ccccc1Cl)c1cc([N+](=O)[O-])ccc1N2,AC50,TTR (gene 7276),0.771 µM (active)
CC(=O)Nc1ccc(O)cc1,outcome,[1],inactive
same,outcome,[2],inactive
same,outcome,[3],inactive
same,outcome,[4],inactive
same,outcome,[5],inactive
same,outcome,[6],inactive
O=C(c1ccccc1)c1ccccc1,AC50,TTR (gene 7276),21.3 µM (active)
CN(Cc1cnc2nc(N)nc(N)c2n1)c1ccc(C(=O)N[C@@H](CCC(=O)O)C(=O)O)cc1,AC50,[1],0.329 µM (active)
same,AC50,[2],0.361 µM (active)
same,outcome,[3],inactive
same,AC50,[4],0.0314 µM (active)
same,outcome,[5],inactive
same,outcome,[6],inactive
CN(C)CCOC(c1ccccc1)c1ccccc1,AC50,[1],46.8 µM (active)
same,AC50,[2],61.7 µM (active)
same,AC50,[3],36.2 µM (active)
same,AC50,[4],83.2 µM (active)
same,AC50,[5],19.8 µM (active)
same,outcome,[6],inactive
